CD11b adhes enh = increases human CD11b/CD18 adhesion to fibrinogen; activation, % at 10 µM; 93,000 compounds, 0.07% hits; K562 CD11b/CD18 adhesion to fibrinogen, ATPlite luminescence;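 active means 10 µM primary screen giving 50% or more activity, confirmed by 40% or more on retest at that dose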
Target sequence (P05107 whole entry, looked up, other chains not shown): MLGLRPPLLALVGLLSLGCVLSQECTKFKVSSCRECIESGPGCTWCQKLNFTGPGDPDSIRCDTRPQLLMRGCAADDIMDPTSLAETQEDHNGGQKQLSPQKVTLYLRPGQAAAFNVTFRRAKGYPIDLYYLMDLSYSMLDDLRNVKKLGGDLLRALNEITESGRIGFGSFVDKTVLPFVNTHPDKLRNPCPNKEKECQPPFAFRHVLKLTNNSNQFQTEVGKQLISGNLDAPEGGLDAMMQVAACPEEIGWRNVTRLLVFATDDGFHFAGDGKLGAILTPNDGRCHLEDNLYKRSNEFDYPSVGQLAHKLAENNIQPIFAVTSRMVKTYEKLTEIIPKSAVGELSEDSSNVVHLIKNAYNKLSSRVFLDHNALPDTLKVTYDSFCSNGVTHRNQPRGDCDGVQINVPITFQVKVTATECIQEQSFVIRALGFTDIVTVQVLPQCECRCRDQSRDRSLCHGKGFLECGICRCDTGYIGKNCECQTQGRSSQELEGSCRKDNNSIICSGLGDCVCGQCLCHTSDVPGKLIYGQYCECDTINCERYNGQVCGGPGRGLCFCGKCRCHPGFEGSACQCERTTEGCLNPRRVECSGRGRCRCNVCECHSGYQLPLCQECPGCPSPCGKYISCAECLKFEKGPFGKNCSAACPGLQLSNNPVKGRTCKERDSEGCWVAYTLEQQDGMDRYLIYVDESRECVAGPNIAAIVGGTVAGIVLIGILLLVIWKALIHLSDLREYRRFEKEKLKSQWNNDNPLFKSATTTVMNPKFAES
FAK blocker = inhibitors of human focal adhesion kinase | AID 727 | inhibition, %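 (tested at 7 µM)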 | biochemical FAK kinase activity assay | 97,000 compounds, 0.84% hits | Q05397;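 further: 0% = DMSO and 100% = reference compound high control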
ERa coact pot = enhances coactivator binding to human estrogen receptor alpha. P03372. TR-FRET ERalpha-LBD/SRC-Cy5 coactivator binding, 2 h; 100 = basal binding, no effect. coactivator binding (% of control), % at 25.6 µM. 86,000 compounds, 1.3% hits; in the data active means activity above about 200%;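 further: binding measured in presence of low estradiol as agonist stimulus; 0% = peptide alone without receptor and 100% = receptor with peptide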
Mac1 fbg inh = inhibitors of human CD11b/CD18 binding to fibrinogen; K562 CD11b/CD18 adhesion to fibrinogen, ATPlite luminescence; Mn2+ added to activate the integrin; P05107+P11215; 93,000 compounds, 0.54% hits; inhibition, % at 10 µM;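 active means primary inhibition of 50% or more at 10 µM, then 40% or more on retest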
ERa coact inh = ER-alpha (human) coactivator binding inhibition | P03372 | TR-FRET ER-alpha LBD / SRC-1 peptide, estradiol-bound | inhibition, % at 25.6 µM | 86,000 compounds, 1.7% hits | AID 629; in the data active means inhibition above about 50%;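 further: 0% = receptor plus peptide control and 100% = peptide only without receptor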
ERb coact inh = ER-beta (human) coactivator binding inhibition; TR-FRET ER-beta LBD / SRC1-Cy5 peptide binding; receptor agonist-loaded with 1 µM estradiol; Q92731; AID 633; 86,000 compounds, 1.3% hits; inhibition, % at 25.6 µM;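 active means compounds whose percent inhibition of the receptor-coactivator binding signal exceeds about 50% in the single-dose screen, limit read from the data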;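 further: 0% = receptor plus peptide wells without compound and 100% = peptide-only wells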
FAK inh conf = confirmation of human focal adhesion kinase (FAK) inhibitors. shares compounds with FAK blocker. inhibition, % at 7 µM. AID 794. FAK kinase biochemical inhibition assay. 750 compounds, 28% hits
* marks the source's active call; other numbers are inactive results; [ ] = remark or other dose. In the library only some 3.5% were active in any assay of this set; here they are far more common. Unless noted, no stated cut-off is given here; in the data, active means inhibition above about 19%; inactive means the rest.

`Cc1cc(C)c2nc(-c3ccccn3)cc(C(=O)Nc3cc(C)on3)c2c1` gave CD11b adhes enh 23.5, FAK blocker -2.3, ERa coact pot 102.5, Mac1 fbg inh 18.1, ERa coact inh 5.8 and ERb coact inh 10.1.
For CCOC(=O)N1CCN(Cc2cccs2)CC1 the results were CD11b adhes enh 0.6, FAK blocker 1.4, ERa coact pot 108.8, Mac1 fbg inh -6.1, ERa coact inh -2.4 and ERb coact inh -3.2.
For CCC(NC(=O)Nc1ccc(O)cc1)(C(F)(F)F)C(F)(F)F the results were CD11b adhes enh -0.8, FAK blocker 20.1*, ERa coact pot 102.6, Mac1 fbg inh 1.9, ERa coact inh -16.7, ERb coact inh 5.5 and FAK inh conf -1.5.
Screening CN1c2ccccc2C(C)(C)C12C=Nc1c(cc(N3CCOCC3)c3ccccc13)O2 (stereo not given) returned FAK blocker 39.9* and FAK inh conf -1.8.
Screening CCOC(=O)c1cc2c(=O)n3ccccc3nc2n(Cc2ccco2)c1=NC(=O)c1cccnc1 returned CD11b adhes enh -4.6, FAK blocker -4.8, ERa coact pot 82.8, Mac1 fbg inh -11.6, ERa coact inh 22.9 and ERb coact inh 40.2.
Screening C/C(N)=C(/C#N)C(=O)CSc1ncnc2ccccc12 returned CD11b adhes enh 1.7, ERa coact pot 51.0, Mac1 fbg inh -11.6, ERa coact inh 43.1 and ERb coact inh 44.8.
`CN(CCNC(=O)c1cc2c(=O)n(C)c3ccccc3c2n1C)Cc1ccccc1` gave CD11b adhes enh 7.7, FAK blocker 9.8, ERa coact pot 95.5, Mac1 fbg inh 16.0, ERa coact inh 16.2 and ERb coact inh -1.4.
Screening NNC(=O)C1CC1c1ccccc1 (stereo not given) returned CD11b adhes enh 0.1 and Mac1 fbg inh -27.5.
Screening CCCCCn1c(=O)[nH]c2cc(C(=O)N3CCN(Cc4ccc5c(c4)OCO5)CC3)ccc2c1=O returned CD11b adhes enh -4.2, FAK blocker 1.5, ERa coact pot 181.8, Mac1 fbg inh 44.3, ERa coact inh -3.8 and ERb coact inh 0.1.
Screening Cn1c(C(=O)NCCN2CCOCC2)cc2c(=O)n(C)c3ccccc3c21 returned CD11b adhes enh -0.9, FAK blocker -4.1, ERa coact pot 90.0, Mac1 fbg inh -4.5, ERa coact inh -5.3 and ERb coact inh -5.3.
`O=C(COc1ccc(/C=N/NC(=O)c2cc3ccccc3o2)cc1Cl)Nc1ccccc1` gave CD11b adhes enh 33.6, FAK blocker 39.6*, Mac1 fbg inh 21.4 and FAK inh conf 35.8*.
For Cc1cc(C(=O)OCC(=O)c2ccc(Br)s2)c(C)o1 the results were CD11b adhes enh 3.8, FAK blocker -1.7, ERa coact pot 95.4, Mac1 fbg inh -17.5, ERa coact inh 14.3 and ERb coact inh 10.1.
`CCCCSc1nc(O)c(C2OC(=O)c3c2ccc(OC)c3OC)c(=O)n1C` (stereo not given) gave CD11b adhes enh 1.2, FAK blocker -4.8, ERa coact pot 97.2, Mac1 fbg inh -6.5, ERa coact inh 3.0 and ERb coact inh 4.0.
`COC(=O)CSc1cc(C)nc2ccc(OC)cc12` gave CD11b adhes enh -2.0, FAK blocker 18.8*, ERa coact pot 111.3, Mac1 fbg inh -4.6, ERa coact inh -3.6, ERb coact inh 3.5 and FAK inh conf 1.1.
For CCc1c(C)sc(NC(=O)C2CC2c2ccccc2)c1C(N)=O (stereo not given) the results were CD11b adhes enh 2.7, FAK blocker 35.4*, Mac1 fbg inh -4.6 and FAK inh conf 17.1.
Screening Cc1ccc(CSCC(=O)N/N=C/c2ccc(OCC(=O)Nc3ccc(C)cc3)cc2)cc1 returned CD11b adhes enh 8.3, FAK blocker 25.9*, Mac1 fbg inh 3.9 and FAK inh conf 11.9.
For COc1ccc2nc(C)cc(SCC(=O)N/N=C/c3cccc4ccccc34)c2c1 the results were CD11b adhes enh 65.0, FAK blocker 32.3*, Mac1 fbg inh 9.5 and FAK inh conf 22.9*.
O=c1[nH]cnc2sc3c(c12)CCCC3 was read as CD11b adhes enh 8.0, FAK blocker 25.9*, ERa coact pot 87.6, Mac1 fbg inh 24.5, ERa coact inh -5.7, ERb coact inh -0.3 and FAK inh conf 9.5.
Screening COC(=O)C1=C(C)NC2=C(C(=O)CC(c3cccs3)C2)C1c1ccsc1 (stereo not given) returned CD11b adhes enh 2.4, FAK blocker 22.2*, ERa coact pot 106.0, Mac1 fbg inh 1.8, ERa coact inh 2.0, ERb coact inh -5.7 and FAK inh conf 20.8*.
COc1ccc(-c2[nH]ncc2/C=N\NS(=O)(=O)c2ccccc2)cc1OC was read as CD11b adhes enh -3.8, FAK blocker 22.1*, Mac1 fbg inh -22.9 and FAK inh conf 14.6.
Cc1nc(C)c(-c2csc(NCc3ccccc3)n2)s1 was read as CD11b adhes enh -0.9, FAK blocker 1.0, ERa coact pot 94.9, Mac1 fbg inh 94.2, ERa coact inh -17.2 and ERb coact inh -7.6.
Nc1cc(N)cc(-c2nc3ccccc3[nH]2)c1 was read as CD11b adhes enh -3.3, FAK blocker 1.0, ERa coact pot 125.0, Mac1 fbg inh -44.7, ERa coact inh 1.6 and ERb coact inh 0.8.
